# Only some compounds are listed: those with a hit (about 14% of all), similar ones and a draw of the others.
# Shiga toxin inh = blocks Shiga toxin action in Vero cells; AID 2315; 9.2% of 290,000 active; Vero cells, Shiga toxin protein synthesis inhibition reporter; inhibition, % at 38.7 µM; in the data active = inhibition mostly above about 28%, no sharp cut-off; inactive = mostly below about 43%; note: 0% is about no effect
# NS1 inh = influenza NS1 inhibition; Potency, µM (top dose mostly 46.1 µM), for inactives: top-dose activity, positive = more growth; 0.4% of 270,000 active; AID 2326; calls by dose curve; note: potency is the fitted concentration of half-maximal effect; actives are rising curves; nearly all actives have a fitted effect of over 50% in size
#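 S. cerevisiae expressing influenza A NS1, grown in glucose, washed, then diluted 1:100 into pH 6.0 -URA galactose medium with 23 nl compound. Growth recovery read as OD600; NS1-free strain serves as control.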
# LmPK inhibitor = blocks Leishmania mexicana pyruvate kinase activity; Potency, µM (series often up to 57.5 µM), without a hit: at the top dose activity change, negative = inhibition, hits mostly inhibitors; AID 1721; purified LmPK, Kinase-Glo ATP luminescence, 1 h; 0.37% of 290,000 active; note: potency is the fitted concentration of half-maximal effect; % is set by controls: 0 for no effect and ±100 for the full control effect
#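 Screened at intermediate enzyme activity to detect both inhibitors and activators: LmPK at 0.1 nM, with a 0.5 nM enzyme column as activation reference. PEP 0.5 mM, ADP 0.1 mM; ATP detected by luminescence after 1 h.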
# FBPA Giardia inh = blocks Giardia fructose-bisphosphate aldolase activity. A8B2U2. purified Giardia FBPA. Potency, µM (series often up to 59.6 µM), without a hit: at the top dose activity, negative = inhibition, most hits filed as inhibitors. 0.71% of 290,000 active; note: potency is the fitted concentration of half-maximal effect; % is set by controls: 0 for no effect and ±100 for the full control effect; nearly all actives have a fitted effect of over 55% in size
# Target sequence (A8B2U2 whole entry, looked up): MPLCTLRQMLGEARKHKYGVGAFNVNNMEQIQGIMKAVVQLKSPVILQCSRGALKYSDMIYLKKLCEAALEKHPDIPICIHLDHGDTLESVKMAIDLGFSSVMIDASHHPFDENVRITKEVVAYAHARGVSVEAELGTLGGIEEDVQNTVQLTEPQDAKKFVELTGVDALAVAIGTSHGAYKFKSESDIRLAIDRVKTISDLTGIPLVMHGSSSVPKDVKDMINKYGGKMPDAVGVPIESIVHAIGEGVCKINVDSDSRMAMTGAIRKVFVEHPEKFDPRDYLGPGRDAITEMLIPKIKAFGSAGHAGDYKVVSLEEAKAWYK
#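 40 nM FBPA preincubated 10 min at RT with compound (up to 57.5 uM final), then substrate plus GAPDH/TPI/NAD/arsenate coupling and diaphorase/resazurin added. Fluorescence read after 20 min at RT, 525/598 nm.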
# Cycloheximide cs = affects cycloheximide protein synthesis inhibition readout, counter-screen; cell reporter, cycloheximide protein synthesis inhibition counterscreen; max response, %; 12% of 300,000 active; AID 2314; in the data active = max response mostly above about 13%, no sharp cut-off; inactive = mostly below about 14%; note: read at 38.3 µM for the half of the compounds with a filed dose; 0% is about no effect
# Starred values were filed as active, the others as inactive; u = inconclusive; x = no result given; [ ] = dose if it differs, or a comment. Unless noted, calls come from the whole dose curve; as a rule, active = well fitted curve in the direction sought with a large enough effect; inconclusive = small, poorly fitted or top-dose-only effect, or another doubt; inactive = no such curve, though single readings can be large; an effect the other way counts as inactive or inconclusive.
SMILES,Shiga toxin inh,NS1 inh,LmPK inhibitor,FBPA Giardia inh,Cycloheximide cs
O=C(Nc1cnc2ccccn2c1=O)c1ccc(F)cc1,58.0*,u,-8.4%,0.9%,32.6*
CCc1ccc(C(=O)CSc2nc(C)cc(=O)[nH]2)cc1,49.4*,1.9%,1.6%,1.2%,31.8*
CCCCn1cnc2c(cnn2-c2ccc(Cl)cc2)c1=O,18.3,-1.4%,0.5%,2.0%,10.8*
CCC(C(=O)OCC(=O)Nc1ccc(C(N)=O)cc1)c1ccccc1 (stereo unspecified),19.3,x,-6.1%,4.2%,-1.1
O=C(COC(=O)c1cc(-c2cccs2)nc2ccccc12)NCc1ccco1,90.4*,1.9%,9.7%,-8.1%,29.1*
CCN(CCCNC(=O)Cn1ncc2c([nH]c3ccc(C)cc32)c1=O)c1ccccc1,16.8,-2.5%,-0.9%,5.7%,1.7
Cc1cccc(NC(=O)c2ccccn2)c1C,77.2*,-5.7%,u,-2.5%,32.3*
O=C(N/N=C/C(Br)=C/c1ccccc1)C1CC1,56.3*,-5.8%,-1.9%,-8.3%,25.5*
COc1nnc(-c2ccccc2)s1,41.2*,7.7%,4.1%,5.2%,15.4
O=C(O)[C@H]1C2c3ccccc3C(c3ccccc32)[C@@H]1C(=O)NCC1CC1,x,-8.7%,x,x,x
CCOc1ccc(C(CC(=O)O)NC(=O)COc2ccc3ccccc3c2)cc1OC (stereo unspecified),-6.8,-2.0%,5.6%,3.3%,-7.5
Clc1ccc(-c2c[nH]c3ccccc23)nn1,49.5,3.7%,0.8%,-3.9%,4.5
COc1ccc(CNC(=O)CN2C(=O)COc3ccc(S(=O)(=O)N4CCCCC4)cc32)cc1,-4.4,3.4%,-1.2%,12.5%,9.7
CC1CCCC(C)N1/N=C/c1ccc(C#N)cc1 (stereo unspecified),57.6,3.6%,7.2%,-1.1%,26.3*
COCC(=O)N1CCC2(CC1)CN(Cc1ccccc1OC)C2,x,x,x,8.9%,x
O=[N+]([O-])c1cc(S(=O)(=O)Nc2cccc(Cl)c2)ccc1N/N=C/c1ccc(N2CCOCC2)cc1,17.3,1.3%,-24.6%,10.5%,2.4
CCOCCCNC(=O)CN1C(=O)COc2ccc(S(=O)(=O)N3CCC(C)CC3)cc21,-4.9,12.7%,-6.9%,x,-7.9
O=C(Nc1cccc(F)c1)Nc1ccnn1C1CCN(C(=O)c2cscn2)CC1,51.2*,4.4%,-6.9%,-7.1%,41.3*
CCOC(=O)c1cnn(Cc2ccc(C)cc2)c1N,33.8,x,0.0%,0.7%,10.9
CCCc1ccc(C(=O)/C=C/N(C)C)cc1,41.7*,-3.4%,u,5.0%,13.5*
Cc1cc(C)n2ncc(C(=O)NCc3cccnc3)c2n1,10.6,-2.6%,-9.9%,-0.3%,10.9
CCOc1ccc(NC(=O)C2CCCN2S(=O)(=O)c2ccc3c(c2)C(C)(C)C(=O)N3C)cc1 (stereo unspecified),16.3,-16.5%,-2.3%,0.1%,-3.5
O=C(Cc1ccccc1)Nc1ccc(N2CCCCC2)cc1,82.6*,-0.7%,-8.0%,-3.0%,31.3*
CCC(C)NS(=O)(=O)c1ccc(OCC(=O)Nc2ccc3c(c2)OCCO3)cc1 (stereo unspecified),2.1,9.2%,1.4%,-3.3%,1.2
COc1cccc(NC(=O)c2cccc(OC)c2OC)c1,125.1*,-6.2%,-2.7%,-5.0%,69.8*
SMILES,Shiga toxin inh,NS1 inh,LmPK inhibitor,FBPA Giardia inh,Cycloheximide cs
COCc1nnc(NC(=O)c2ccc(OC)cc2OC)s1,104.1*,-3.9%,-5.8%,-4.1%,46.8*
N/C(=N\OC(=O)c1ccccc1Cl)c1ccccn1,-11.4,-43.5%,7.08µM*,-1.2%,2.3
CCOC(=O)c1c(C)oc2c1c(CN1CCN(CCO)CC1)c(O)c1ccccc12,117.8*,x,0.2%[11.5 µM],u,35.6*
COc1ccc2nc(SCc3nc(N)nc(Nc4ccccc4)n3)[nH]c2c1,31.5,2.1%,-8.6%,-15.2%,16.3
CCCc1nc2oc3ccccc3c(=O)c2c(=O)n1CCCOC,7.1,0.7%,1.4%,1.2%,0.8
O=C(NCC(c1cccs1)N1CCOCC1)c1cc([N+](=O)[O-])cc([N+](=O)[O-])c1 (stereo unspecified),2.1,-1.2%,-0.9%,-5.3%,17.9*
CN(CCOC(=O)c1ccc2c(c1)OCCO2)Cc1ccccc1,19.3*,-1.3%,4.2%,-8.2%,41.1*
CC(=O)NCCCNc1ccc([N+](=O)[O-])cc1,34.8*,-9.0%,2.8%,1.8%,23.4*
Nc1nc(-c2ccccc2)cn1/N=C/c1ccccc1,33.8,-7.9%,1.5%,-10.3%,38.2*
COc1ccc(C(=O)NCCCNC(=O)c2cccnc2)cc1Br,-1.7,4.4%,1.8%,-3.2%,6.8
CCOC(=O)CNc1c(-c2ccc(O)cc2)nc2ccc(Cl)cn12,56.1,-11.8%,-6.2%,u,23.5*
O=C(Nc1ccc2nc(-c3ccc(Br)o3)[nH]c2c1)c1ccco1,74.0*,-119.0%,-6.8%,-19.4%,23.5*
O=C1CC(N(O)c2ccccc2)C(=O)N1c1ccc(Cl)c(Cl)c1 (stereo unspecified),17.6,-3.1%,-1.2%,1.4%,10.0*
CCOC(=O)c1csc(NC(=O)C2=COCCO2)n1,63.3*,4.0%,-3.5%,x,40.5*
Oc1cc(O)c2c(c1)O[C@H](c1ccc(O)c(O)c1)[C@@H](O)[C@@H]2c1c(O)cc(O)c2c1O[C@@H](c1ccc(O)c(O)c1)[C@H](O)C2,x,-3.1%,x,x,x
Cc1nnc(SCC(=O)c2ccc(Cl)cc2)s1,87.0*,2.9%,-8.8%,-2.5%,43.3*
COc1ccc(CN2C(=NC(=O)C3CC3)SC3CS(=O)(=O)CC32)cc1 (stereo unspecified),-6.4,-8.8%,8.1%,x,1.0
O=C(Nc1ccc2nc(-c3ccc(Br)o3)[nH]c2c1)c1cccs1,52.4*,-46.6%,-1.6%,-17.3%,44.8*
CCOC(=O)c1c(C)[nH]c(C2=NNC(=Nc3ccc(OCC)cc3)SC2)c1C,3.6,7.8%,1.1%,-18.1%,12.6*
O=c1oc2ccccc2c2oc3cc(O)c(O)cc3c12,26.1*,13.9%,-15.8%,u,24.5*
COc1ccc(CCNC(=O)C2CCN(S(=O)(=O)c3ccc(C)cc3)CC2)cc1,15.8,u,6.0%,18.2%,2.9
CN(C)C(CNc1ncnc2sc3c(c12)CCCC3)c1ccco1 (stereo unspecified),20.3,x,4.8%,-6.2%,14.9*
CCOc1ccccc1Cn1c(=O)sc2ccccc21,14.5,2.3%,-2.4%,13.3%,2.0
Cc1nc2ccc(C(=O)Nc3ccc4nc[nH]c4c3)cc2[nH]1,-8.1,4.1%,1.1%,-11.8%,5.4
O=C(O)c1ccc(N/N=C/C(Br)=C/c2ccccc2)cc1,11.4,-86.3%,-4.8%,9.3%,25.3*
NC[C@@H](O)CSP(=O)(O)O,x,-0.3%,x,x,x
O=C(c1ccc(OCC2CCCO2)cc1)N1CCN(c2ccccc2)CC1 (stereo unspecified),-1.5,-9.1%,3.0%,0.2%,-3.4
O=C(NCC(=O)N1CCCC1)c1ccccc1F,52.9*,4.4%,-0.2%,-9.5%,20.5
COc1ccc(CNc2nc(-c3cccc(C#N)c3)nc3ccccc23)c(OC)c1,x,x,x,-8.9%,x

# Source: PubChem BioAssay (National Center for Advancing Translational Sciences (NCATS))
